Unmarked numbers belong to inactive results. Calls of active or inactive are those of the source. Cut-off read from the data, not from the text of the source, unless noted: active = inhibition above about 28%; inactive = the rest.

In assay [1] the target is Nuclear receptor coactivator 3 (Homo sapiens) (UniProt Q9Y6Q9). Briefly: NCOA3 GAL4-fusion reporter inhibition – cell-based, luminescence, quadruplicate, confirmation (AID 588792;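 active = mean inhibition over 43.08%, the solvent-only control mean plus 3 SD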;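 note: 0% = DMSO treated cells and 100% = gossypol at 36 µM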). Particulars: HEK293 GAL4-SRC3 luciferase reporter, at 3.6 µM, stronger effect = higher value.
For assay [2], the system named is transactivating tegument protein VP16 (Human herpesvirus 1), Gal4-VP16 luciferase reporter. Nature of the assay: repression of VP16-driven luciferase reporter – cell-based, luminescence, high throughput, counter-screen for SRC3 inhibitor project (AID 588794; in the data active = inhibition above about 30%). Particulars: mammalian cells, at 3.6 µM, stronger effect = higher value.
Assay [3] deals with Nuclear receptor coactivator 1 (Homo sapiens) (UniProt Q15788). Nature of the assay: NCOA1 GAL4-fusion reporter inhibition – cell-based, luminescence, quadruplicate, confirmation (AID 588820;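 active = mean inhibition above 46.68%, the untreated control wells mean plus 3 SD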;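 note: 0% = DMSO wells and 100% = gossypol 36 µM treated wells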). Particulars: HEK293 GAL4-SRC1 luciferase reporter, at 3.6 µM, stronger effect = higher value.
Assay [4] is described as follows: repression of VP16-driven luciferase reporter – cell-based, luminescence, high throughput, counter-screen for SRC1 inhibitor project (AID 588824; in the data active = inhibition above about 25%). Particulars: cell-based VP16 transactivation luciferase luminescence; at 3.6 µM; stronger effect = higher value.
A short description of assay [5]: StAR promoter reporter inhibitors, counter-screen for LRH-1 inverse agonist project, cell-based, luminescence, high throughput (AID 651611). The following applies: StAR promoter luciferase reporter counterscreen, at 3.6 µM, stronger effect = higher value.
Assay [6] has as its target Nuclear receptor subfamily 5 group A member 2 (Homo sapiens) (UniProt O00482). Nature of the assay: NR5A2 activity suppression in reporter cells – cell-based, luminescence, confirmation (AID 651613; in the data active = inhibition above about 42%;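 note: HEK293T cells co-transfected with LRH-1 and StAR promoter luciferase reporter; 0% = vehicle wells and 100% = parental cells lacking receptor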). Particulars: cell-based LRH-1 luciferase reporter, inverse agonism; at 3.6 µM; stronger effect = higher value.
Assay [7] deals with Steroidogenic factor 1 (Homo sapiens) (UniProt Q13285). Briefly: inverse agonism at SF1 nuclear receptor – cell-based, luminescence, high throughput, counter-screen for LRH-1 inverse agonist project (AID 651614; in the data active = inhibition above about 44%;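 note: cells cotransfected with StAR promoter reporter and SF1 expression vector; 0% = vehicle on cells with receptor and 100% = vehicle on cells lacking receptor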). Particulars: cell-based SF1 luciferase reporter, at 3.6 µM, stronger effect = higher value.
A short description of assay [8]: compounds suppressing VP16-driven luciferase signal – cell-based, luminescence, high throughput, counter-screen for LRH-1 inverse agonist project (AID 651615; in the data active = inhibition above about 33%). Particulars: Gal4-VP16 luciferase reporter cells, at 3.6 µM, stronger effect = higher value.
Assay [9] concerns transactivating tegument protein VP16 (Human herpesvirus 1). Briefly: compounds suppressing VP16-driven luciferase signal – cell-based, luminescence, single concentration, counter-screen for SRC2 inhibitor project (AID 652007; in the data active = inhibition above about 36%). The following applies: cell-based VP16 transactivation luciferase reporter, at 8.9 µM, stronger effect = higher value.
Assay [10] concerns the target Nuclear receptor coactivator 2 (Homo sapiens) (UniProt Q15596). Briefly: inhibition of GAL4-SRC2 driven luciferase expression – cell-based, luminescence, HEK293, triplicate, confirmation (AID 652008;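 active = mean inhibition above 46.5%, the solvent-only control mean plus 3 SD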;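 note: 0% = DMSO-treated cells and 100% = Gossypol at 36 µM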). Particulars: HEK293 GAL4-SRC2 luciferase reporter, at 8.9 µM, stronger effect = higher value.

Nuclear receptor subfamily 5 group A member 2 (Homo sapiens), sequence (O00482 whole entry, looked up): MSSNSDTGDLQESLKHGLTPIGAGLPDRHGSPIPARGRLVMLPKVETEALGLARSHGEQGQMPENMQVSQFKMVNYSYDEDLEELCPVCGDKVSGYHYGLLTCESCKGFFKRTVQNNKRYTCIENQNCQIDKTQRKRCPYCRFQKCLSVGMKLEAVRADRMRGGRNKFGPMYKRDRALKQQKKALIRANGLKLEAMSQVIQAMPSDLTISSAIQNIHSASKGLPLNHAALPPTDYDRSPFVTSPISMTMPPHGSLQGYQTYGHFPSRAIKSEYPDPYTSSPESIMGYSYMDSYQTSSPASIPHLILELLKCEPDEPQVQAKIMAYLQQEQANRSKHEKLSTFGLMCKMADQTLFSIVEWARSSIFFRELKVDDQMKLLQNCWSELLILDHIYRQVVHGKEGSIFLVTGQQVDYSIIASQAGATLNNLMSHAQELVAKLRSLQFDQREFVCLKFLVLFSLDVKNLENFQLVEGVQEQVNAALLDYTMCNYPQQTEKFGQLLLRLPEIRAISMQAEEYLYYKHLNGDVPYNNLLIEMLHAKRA
Steroidogenic factor 1 (Homo sapiens), sequence (Q13285 whole entry, looked up, the tested form may be a part): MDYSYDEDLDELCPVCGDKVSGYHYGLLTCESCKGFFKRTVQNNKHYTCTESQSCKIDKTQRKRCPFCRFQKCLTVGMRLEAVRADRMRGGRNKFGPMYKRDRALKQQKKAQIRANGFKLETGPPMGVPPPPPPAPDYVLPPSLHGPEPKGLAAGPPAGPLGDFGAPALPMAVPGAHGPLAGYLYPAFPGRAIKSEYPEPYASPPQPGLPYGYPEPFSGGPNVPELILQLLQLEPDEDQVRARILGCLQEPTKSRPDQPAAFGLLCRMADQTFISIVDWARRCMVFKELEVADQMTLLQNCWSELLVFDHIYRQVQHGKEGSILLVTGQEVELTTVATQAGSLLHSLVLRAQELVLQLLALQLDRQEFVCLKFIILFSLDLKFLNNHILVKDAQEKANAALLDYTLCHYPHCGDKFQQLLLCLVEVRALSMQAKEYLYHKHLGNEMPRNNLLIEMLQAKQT
Nuclear receptor coactivator 3 (Homo sapiens), sequence (Q9Y6Q9 whole entry, looked up, the tested form may be a part): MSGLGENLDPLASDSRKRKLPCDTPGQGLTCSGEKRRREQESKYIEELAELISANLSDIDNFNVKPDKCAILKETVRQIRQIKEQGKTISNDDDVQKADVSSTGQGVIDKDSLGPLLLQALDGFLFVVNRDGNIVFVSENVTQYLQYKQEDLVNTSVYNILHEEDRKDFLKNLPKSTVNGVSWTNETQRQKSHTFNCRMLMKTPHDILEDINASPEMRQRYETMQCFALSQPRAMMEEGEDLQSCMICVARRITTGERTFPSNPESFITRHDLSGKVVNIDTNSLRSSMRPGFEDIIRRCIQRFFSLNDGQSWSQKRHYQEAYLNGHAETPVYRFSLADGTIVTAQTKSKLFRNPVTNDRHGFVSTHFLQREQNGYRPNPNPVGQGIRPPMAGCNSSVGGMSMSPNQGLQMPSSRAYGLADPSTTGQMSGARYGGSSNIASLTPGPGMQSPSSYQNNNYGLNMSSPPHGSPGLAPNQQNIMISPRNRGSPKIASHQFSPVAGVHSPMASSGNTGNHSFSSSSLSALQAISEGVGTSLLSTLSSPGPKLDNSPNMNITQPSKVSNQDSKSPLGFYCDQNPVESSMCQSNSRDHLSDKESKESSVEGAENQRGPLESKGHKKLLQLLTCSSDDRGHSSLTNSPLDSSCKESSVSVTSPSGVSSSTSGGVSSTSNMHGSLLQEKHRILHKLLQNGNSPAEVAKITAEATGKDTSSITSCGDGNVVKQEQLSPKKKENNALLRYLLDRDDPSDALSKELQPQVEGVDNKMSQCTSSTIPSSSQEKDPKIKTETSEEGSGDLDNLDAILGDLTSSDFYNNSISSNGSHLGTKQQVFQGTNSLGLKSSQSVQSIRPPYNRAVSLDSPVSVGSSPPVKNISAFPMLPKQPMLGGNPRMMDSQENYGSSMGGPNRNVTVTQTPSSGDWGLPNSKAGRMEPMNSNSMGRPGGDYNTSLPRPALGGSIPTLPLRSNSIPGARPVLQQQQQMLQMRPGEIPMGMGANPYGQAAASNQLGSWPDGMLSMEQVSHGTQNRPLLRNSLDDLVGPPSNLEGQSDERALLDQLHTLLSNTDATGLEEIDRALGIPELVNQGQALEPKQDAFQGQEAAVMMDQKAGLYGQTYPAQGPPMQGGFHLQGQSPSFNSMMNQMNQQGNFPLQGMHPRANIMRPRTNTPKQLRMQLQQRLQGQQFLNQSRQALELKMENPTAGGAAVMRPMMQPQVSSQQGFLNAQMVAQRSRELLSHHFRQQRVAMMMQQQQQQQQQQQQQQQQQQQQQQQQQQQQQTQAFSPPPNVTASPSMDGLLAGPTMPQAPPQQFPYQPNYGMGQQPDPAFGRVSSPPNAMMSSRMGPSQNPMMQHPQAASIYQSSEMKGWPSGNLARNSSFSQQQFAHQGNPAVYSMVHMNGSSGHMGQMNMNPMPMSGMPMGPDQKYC
Nuclear receptor coactivator 1 (Homo sapiens), sequence (Q15788 whole entry, looked up, the tested form may be a part): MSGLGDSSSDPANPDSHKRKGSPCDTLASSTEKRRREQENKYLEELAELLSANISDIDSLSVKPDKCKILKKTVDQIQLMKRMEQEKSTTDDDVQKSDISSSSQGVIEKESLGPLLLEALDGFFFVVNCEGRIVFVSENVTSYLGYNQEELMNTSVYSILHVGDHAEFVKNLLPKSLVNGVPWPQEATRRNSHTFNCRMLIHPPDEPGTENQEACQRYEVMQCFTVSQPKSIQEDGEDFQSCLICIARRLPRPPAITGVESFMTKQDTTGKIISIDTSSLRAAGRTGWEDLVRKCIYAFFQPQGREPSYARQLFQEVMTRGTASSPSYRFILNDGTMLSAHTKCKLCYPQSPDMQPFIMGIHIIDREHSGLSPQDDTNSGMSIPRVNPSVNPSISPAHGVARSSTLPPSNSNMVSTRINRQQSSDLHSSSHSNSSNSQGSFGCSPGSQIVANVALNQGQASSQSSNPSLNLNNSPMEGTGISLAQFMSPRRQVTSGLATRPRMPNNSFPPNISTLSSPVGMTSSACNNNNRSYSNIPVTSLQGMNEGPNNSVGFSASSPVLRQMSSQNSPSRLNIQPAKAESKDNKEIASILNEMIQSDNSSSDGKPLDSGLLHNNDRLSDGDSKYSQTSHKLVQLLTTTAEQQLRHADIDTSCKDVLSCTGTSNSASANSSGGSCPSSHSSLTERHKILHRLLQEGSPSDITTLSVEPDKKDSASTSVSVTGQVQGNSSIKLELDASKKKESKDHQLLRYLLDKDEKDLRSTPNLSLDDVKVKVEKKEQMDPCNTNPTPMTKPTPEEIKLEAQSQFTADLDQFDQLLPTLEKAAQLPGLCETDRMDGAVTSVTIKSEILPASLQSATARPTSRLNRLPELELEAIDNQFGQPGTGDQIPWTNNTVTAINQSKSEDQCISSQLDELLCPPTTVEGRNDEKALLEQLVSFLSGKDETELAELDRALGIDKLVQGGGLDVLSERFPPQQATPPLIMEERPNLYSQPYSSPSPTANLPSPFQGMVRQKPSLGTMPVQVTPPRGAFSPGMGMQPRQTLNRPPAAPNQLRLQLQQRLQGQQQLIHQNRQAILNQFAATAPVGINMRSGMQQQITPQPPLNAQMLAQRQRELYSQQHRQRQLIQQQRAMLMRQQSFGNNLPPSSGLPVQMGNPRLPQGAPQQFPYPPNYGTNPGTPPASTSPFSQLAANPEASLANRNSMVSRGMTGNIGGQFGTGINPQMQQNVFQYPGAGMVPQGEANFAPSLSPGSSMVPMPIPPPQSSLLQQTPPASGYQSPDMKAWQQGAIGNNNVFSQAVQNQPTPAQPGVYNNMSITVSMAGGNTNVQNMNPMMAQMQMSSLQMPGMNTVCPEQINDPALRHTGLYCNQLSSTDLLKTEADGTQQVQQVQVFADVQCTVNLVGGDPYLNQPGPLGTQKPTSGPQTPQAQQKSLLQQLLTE

Regarding `COc1ccccc1C(=O)Nc1nc2ccccc2[nH]1`, the inhibition is 79.4% (active) in [1]; 72.7% (active) in [2]; 58.5% (active) in [3]; 75.2% (active) in assay [4]; 75.3% (active) in assay [5]; 75.4% (active) in [6]. Besides, the inhibition was 83.8% (active) in assay [7], 66.3% (active) in assay [8], 89.6% (active) in assay [9] and 93.8% (active) in assay [10].
On to `O=C(CN1C(=O)c2ccccc2S1(=O)=O)c1ccc(Cl)cc1Cl`, for which the inhibition in assay [1] is 65.8% (active); in [2], 71.5% (active); in [3] it was 8.08%; in [4], 62.5% (active); in assay [5], 67.9% (active); in assay [6], 55.3% (active). Also, the inhibition was 73% (active) in assay [7], 57.4% (active) in [8], 81.2% (active) in assay [9] and 83.7% (active) in assay [10].
With `Cc1ccccc1C(=O)N1CCN(c2ccc(NC(=O)c3ccc4c(c3)OCO4)cc2)CC1`, the inhibition in assay [1] was 55.4% (active); in [2], 72.5% (active); in assay [3], 60.7% (active); in [4], 72.9% (active); in assay [5], 60.1% (active); in assay [6], 75.1% (active). The inhibition is 76.1% (active) in [7], 80.7% (active) in assay [8], 10.2% in assay [9] and 27.1% in assay [10].
Turning to `CCC(C)(C)c1ccc(Oc2ccc(N)cc2)cc1`, the inhibition was 64.5% (active) in [1]; 52.2% (active) in assay [2]; 51.2% (active) in [3]; 48% (active) in assay [4]; 57.4% (active) in assay [5]; 87.3% (active) in assay [6]. For the same molecule, the inhibition in assay [7] is 72.8% (active); in assay [8], 63.9% (active); in [9], 90.3% (active); in assay [10], 95.4% (active).
In the case of `CCN(CC)c1ccc(C(=C2C=CC(=[N+](CC)CC)C=C2)c2ccccc2)cc1`, the inhibition was 95.5% (active) in [1]; 95.9% (active) in assay [2]; -95% in assay [3]; 94.3% (active) in assay [4]; 97.7% (active) in assay [5]; 109% (active) in [6]. The inhibition is 99.1% (active) in [7], 98.7% (active) in assay [8], 98.3% (active) in [9] and 99.5% (active) in assay [10].
As to `Nc1ccc(Oc2cccc(Oc3ccc(N)cc3)c2)cc1`, the inhibition in assay [1] is 43.4% (active); in [2] it was 29.6% (active); in [3] it was 24.3%; in assay [4], 27.6% (active); in [5], 47.8% (active); in assay [6] it was 75.6% (active). Besides, the inhibition in assay [7] is 67.8% (active); in assay [8] it was 47.5% (active); in [9], 88.8% (active); in assay [10], 92.8% (active).
Consider `COc1cc(OC)cc(-c2cc3nc(C)c(CCC(=O)O)c(C)n3n2)c1`, for which the inhibition in assay [1] is 66.4% (active); in assay [2] it was 69.9% (active); in assay [3], 55.8% (active); in assay [4], 64.1% (active); in assay [5], 64.9% (active); in assay [6], 76.4% (active). Besides, the inhibition in assay [7] was 71% (active); in assay [8], 69% (active); in assay [9], 89.9% (active); in assay [10], 93.3% (active).
For the molecule `NC(=O)c1cc2ccncc2c2ccccc12`, the inhibition is 80.3% (active) in assay [1]; 64.8% (active) in assay [2]; 78.5% (active) in assay [3]; 59.3% (active) in [4]; 42.8% (active) in assay [5]; 62.1% (active) in assay [6]. Besides, the inhibition was 58.1% (active) in assay [7], 77.2% (active) in assay [8], 20.5% in [9] and 68.9% (active) in assay [10].
For the molecule `CC(C)(C)c1ccc(C(=O)O/N=C(\N)c2ccccn2)cc1`, the inhibition in assay [1] is 85.4% (active); in assay [2], 77.2% (active); in assay [3], 64.9% (active); in assay [4] it was 67.5% (active); in assay [5], 61.1% (active); in assay [6], 45.8% (active). Besides, the inhibition in assay [7] is 58.5% (active); in assay [8], 62.5% (active); in assay [9], 83.1% (active); in assay [10], 94.4% (active).
Consider `CNC1=C(N(C(C)=O)c2ccc(Br)cc2)C(=O)c2ccccc2C1=O`, for which the inhibition in assay [1] was 82.4% (active); in assay [2], 84.8% (active); in assay [3], 74.2% (active); in assay [4] it was 84.8% (active); in [5] it was 76.4% (active); in [6], 97.4% (active). For the same molecule, the inhibition in assay [7] was 90.8% (active); in assay [8], 89.3% (active); in assay [9], 18.5%; in assay [10], 48.9% (active).
In the case of `CC(O)CC(=O)OC[C@]12CC[C@H]3[C@@](C)(CC[C@H]4C(C)(C)CCC[C@]34C)[C@@H]1CC(C1=CC(=O)OC1O)O2` (stereo not given in full), the inhibition in assay [1] was 30.2%; in assay [2] it was 53.4% (active); in assay [3] it was 31%; in [4], 43.4% (active); in [5], 51.2% (active); in [6], 76.6% (active). The inhibition is 80.5% (active) in assay [7], 75.2% (active) in assay [8], 50.6% (active) in [9] and -41% in assay [10].
As for `O=C1N(c2ccccc2)C[C@@H]2C[C@@H](c3cc4ccccc4o3)N3CCC[C@@]123`, the inhibition in [1] was 95.3% (active); in [2], 96.3% (active); in [3] it was 74.5% (active); in [4], 94.7% (active); in assay [5], 90.4% (active); in [6], 109% (active). In addition, the inhibition in [7] is 98% (active); in assay [8], 98.4% (active); in assay [9], 47.8% (active); in [10] it was 43.3%.
For the molecule `Nc1ncnc2c(C3OC(CO)C(O)C3O)scc12` (stereo not given), the inhibition in assay [1] was 90.7% (active); in assay [2], 95.1% (active); in assay [3], 78.5% (active); in [4] it was 94.9% (active); in [5], 89.2% (active); in assay [6] it was 107% (active). In addition, the inhibition in [7] was 96.5% (active); in assay [8] it was 92.9% (active); in assay [9], 62.8% (active); in assay [10] it was 57.2% (active).
Regarding `COc1ccc(/C=C2\SC(=O)N(CCCC(=O)Nc3cc(Cl)ccc3C(=O)O)C2=O)cc1`, the inhibition is 86.5% (active) in assay [1]; 77% (active) in [2]; 75.5% (active) in assay [3]; 70.3% (active) in [4]; 83.7% (active) in [5]; 94% (active) in [6]. Further, the inhibition in [7] was 82% (active); in assay [8] it was 75.7% (active); in assay [9], 93.9% (active); in assay [10] it was 97.8% (active).
For the molecule `Cc1ccc(C(=O)O/N=C(\N)c2ccccn2)c(C)c1`, the inhibition in assay [1] was 60% (active); in assay [2], 42.3% (active); in assay [3], 15%; in assay [4], 28.9% (active); in assay [5] it was 33.2% (active); in assay [6], 9.46%. Further, the inhibition is 36.5% in assay [7], 13.6% in assay [8], 71.3% (active) in [9] and 86% (active) in assay [10].

The values above are taken from PubChem BioAssay.
